# According to article PMC7862700, “An all-to-all approach to the identification of sequence-specific readers for epigenetic DNA modifications on cytosine”:
# What was measured:
# Test in all cases: DAPPL (digital affinity profiling via proximity ligation, sequencing); 10 mM Tris-HCl pH 7.5, 50 mM NaCl, 1 mM DTT, 4% glycerol, room temperature, 30 min; GST-TFs on glutathione beads, 16-mer random dsDNA library, 0.1% formaldehyde crosslink after washing; high values mean tight binding
# Conditions in all cases: protein: recombinant; tags: N-terminal GST; dsDNA, one strand shown
# ELK1 = target: T1, ELK1 (Homo sapiens, UniProt P19419 1-428)
# T1 sequence: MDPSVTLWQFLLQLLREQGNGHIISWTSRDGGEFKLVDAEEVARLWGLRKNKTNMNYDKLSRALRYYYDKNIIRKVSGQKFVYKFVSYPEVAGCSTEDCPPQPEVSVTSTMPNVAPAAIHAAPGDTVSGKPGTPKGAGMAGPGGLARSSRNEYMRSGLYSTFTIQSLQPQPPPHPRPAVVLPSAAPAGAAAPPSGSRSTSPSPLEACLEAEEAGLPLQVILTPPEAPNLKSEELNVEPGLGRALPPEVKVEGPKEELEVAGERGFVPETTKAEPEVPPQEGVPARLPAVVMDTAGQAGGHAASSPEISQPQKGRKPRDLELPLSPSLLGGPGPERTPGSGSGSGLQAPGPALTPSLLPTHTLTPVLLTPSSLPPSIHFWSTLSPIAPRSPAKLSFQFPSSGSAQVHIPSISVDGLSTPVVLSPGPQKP
# How it was run: (§1)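 GST fusions of human transcription factors were expressed in yeast and captured with glutathione beads. Once given DNA barcodes and pooled alongside a tag-only sample, they were incubated for 30 min at room temperature with 200 nmole of a random double-stranded 16-mer DNA library in Tris/NaCl/DTT/glycerol buffer, then washed, crosslinked (0.1% formaldehyde), proximity-ligated, PCR-amplified and sequenced on an Illumina NextSeq500. The binding signal of each hexamer is its read frequency for a factor divided by its frequency for the tag-only sample.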
# GABPA = target: T2, GABPA (Homo sapiens, UniProt Q06546 1-454)
# T2 sequence: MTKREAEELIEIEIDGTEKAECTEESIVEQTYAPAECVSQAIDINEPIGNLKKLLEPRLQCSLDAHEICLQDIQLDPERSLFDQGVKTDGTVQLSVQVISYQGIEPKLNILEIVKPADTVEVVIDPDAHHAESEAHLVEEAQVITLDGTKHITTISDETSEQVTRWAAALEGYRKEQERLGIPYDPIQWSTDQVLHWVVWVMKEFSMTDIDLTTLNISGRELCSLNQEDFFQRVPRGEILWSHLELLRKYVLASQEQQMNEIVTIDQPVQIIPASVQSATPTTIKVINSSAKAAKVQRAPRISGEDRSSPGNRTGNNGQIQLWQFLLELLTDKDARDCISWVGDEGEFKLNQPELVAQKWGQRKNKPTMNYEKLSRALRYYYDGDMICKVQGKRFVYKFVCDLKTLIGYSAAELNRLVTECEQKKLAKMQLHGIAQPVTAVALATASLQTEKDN
# How it was run: as §1
# ERG = target: T3, ERG (Homo sapiens, UniProt P11308 1-479)
# T3 sequence: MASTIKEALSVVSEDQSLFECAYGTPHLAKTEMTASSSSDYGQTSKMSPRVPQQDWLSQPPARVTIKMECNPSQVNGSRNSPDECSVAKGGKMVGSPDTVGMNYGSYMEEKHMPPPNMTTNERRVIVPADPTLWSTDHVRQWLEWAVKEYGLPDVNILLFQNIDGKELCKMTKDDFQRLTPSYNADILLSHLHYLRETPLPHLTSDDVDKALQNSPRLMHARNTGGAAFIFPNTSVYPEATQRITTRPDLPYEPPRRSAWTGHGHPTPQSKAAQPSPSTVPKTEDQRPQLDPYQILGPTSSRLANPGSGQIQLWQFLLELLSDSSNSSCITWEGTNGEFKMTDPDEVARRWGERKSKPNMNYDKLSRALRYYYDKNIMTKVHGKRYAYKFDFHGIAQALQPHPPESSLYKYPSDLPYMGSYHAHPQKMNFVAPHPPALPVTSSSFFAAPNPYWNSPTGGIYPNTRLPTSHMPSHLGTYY
# How it was run: as §1
# ELF1 = ELF1 (Homo sapiens, UniProt P32519 1-619)
# How it was run: as §1
# SPIB = SPIB (Homo sapiens, UniProt Q01892 1-262)
# How it was run: as §1
# ELK3 = target: T4, ELK3 (Homo sapiens, UniProt P41970 1-407)
# T4 sequence: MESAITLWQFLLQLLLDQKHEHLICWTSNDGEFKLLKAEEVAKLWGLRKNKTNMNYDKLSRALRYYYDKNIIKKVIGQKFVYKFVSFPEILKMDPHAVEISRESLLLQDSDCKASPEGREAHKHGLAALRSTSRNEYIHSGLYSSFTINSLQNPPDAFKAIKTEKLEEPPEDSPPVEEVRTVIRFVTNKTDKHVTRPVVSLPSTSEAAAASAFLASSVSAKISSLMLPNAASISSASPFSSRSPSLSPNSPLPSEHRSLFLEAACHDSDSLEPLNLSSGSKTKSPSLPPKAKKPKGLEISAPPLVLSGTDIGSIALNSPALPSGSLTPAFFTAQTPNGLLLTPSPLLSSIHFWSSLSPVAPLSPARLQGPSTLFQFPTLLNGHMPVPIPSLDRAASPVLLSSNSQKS
# How it was run: as §1
# ETV5 = ETV5 (Homo sapiens, UniProt P41161 1-510)
# How it was run: as §1
# SPIC = target: T5, SPIC (Homo sapiens, UniProt Q8N5J4 1-248)
# T5 sequence: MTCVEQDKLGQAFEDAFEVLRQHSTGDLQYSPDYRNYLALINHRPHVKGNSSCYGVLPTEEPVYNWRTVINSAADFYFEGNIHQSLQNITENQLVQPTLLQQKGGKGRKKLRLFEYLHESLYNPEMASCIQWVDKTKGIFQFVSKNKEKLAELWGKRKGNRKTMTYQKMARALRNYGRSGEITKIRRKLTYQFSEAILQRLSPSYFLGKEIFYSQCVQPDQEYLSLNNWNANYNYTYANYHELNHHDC
# How it was run: as §1
# ELF4 = ELF4 (Homo sapiens, UniProt Q99607 1-663)
# How it was run: as §1
# ELK4 = target: T6, ELK4 (Homo sapiens, UniProt P28324-2 1-405)
# T6 sequence: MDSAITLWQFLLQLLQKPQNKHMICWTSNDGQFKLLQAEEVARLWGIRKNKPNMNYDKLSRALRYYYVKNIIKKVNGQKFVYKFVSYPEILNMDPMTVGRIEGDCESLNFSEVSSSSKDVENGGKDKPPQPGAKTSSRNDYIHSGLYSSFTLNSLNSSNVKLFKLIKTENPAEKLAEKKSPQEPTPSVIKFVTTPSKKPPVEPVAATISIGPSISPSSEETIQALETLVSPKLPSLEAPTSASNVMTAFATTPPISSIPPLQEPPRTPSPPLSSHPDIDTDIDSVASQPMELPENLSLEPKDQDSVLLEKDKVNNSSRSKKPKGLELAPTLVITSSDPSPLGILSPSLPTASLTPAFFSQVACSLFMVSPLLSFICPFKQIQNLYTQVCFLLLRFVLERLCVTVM
# How it was run: as §1
# ELF3 = target: T7, ELF3 (Homo sapiens, UniProt P78545 1-371)
# T7 sequence: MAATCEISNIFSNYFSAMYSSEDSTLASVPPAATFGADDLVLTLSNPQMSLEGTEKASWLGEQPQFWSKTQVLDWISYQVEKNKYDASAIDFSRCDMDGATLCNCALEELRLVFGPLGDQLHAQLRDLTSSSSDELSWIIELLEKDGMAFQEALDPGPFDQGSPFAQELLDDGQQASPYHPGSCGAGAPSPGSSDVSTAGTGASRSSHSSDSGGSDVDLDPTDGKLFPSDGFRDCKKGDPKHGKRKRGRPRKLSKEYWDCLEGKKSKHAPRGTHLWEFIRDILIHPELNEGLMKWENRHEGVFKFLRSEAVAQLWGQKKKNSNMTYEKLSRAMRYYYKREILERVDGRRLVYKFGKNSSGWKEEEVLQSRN
# How it was run: as §1
# ERF = target: T8, ERF (Homo sapiens, UniProt P50548 1-548)
# T8 sequence: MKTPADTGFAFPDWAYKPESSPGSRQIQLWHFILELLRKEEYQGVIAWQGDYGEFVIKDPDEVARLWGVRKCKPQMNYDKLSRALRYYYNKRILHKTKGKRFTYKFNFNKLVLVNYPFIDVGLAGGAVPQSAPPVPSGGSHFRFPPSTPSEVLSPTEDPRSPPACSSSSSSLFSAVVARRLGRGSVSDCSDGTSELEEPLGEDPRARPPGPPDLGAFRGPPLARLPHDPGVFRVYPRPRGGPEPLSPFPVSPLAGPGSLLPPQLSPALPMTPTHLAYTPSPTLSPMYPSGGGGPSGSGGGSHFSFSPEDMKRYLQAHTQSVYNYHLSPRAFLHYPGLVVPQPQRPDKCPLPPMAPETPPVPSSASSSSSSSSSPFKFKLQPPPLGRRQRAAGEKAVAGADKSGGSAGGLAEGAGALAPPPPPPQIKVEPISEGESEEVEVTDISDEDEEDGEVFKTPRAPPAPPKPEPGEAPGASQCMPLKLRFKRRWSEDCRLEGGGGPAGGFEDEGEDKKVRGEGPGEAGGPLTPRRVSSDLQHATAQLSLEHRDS
# How it was run: as §1
# ETV3L = target: T9, ETV3L (Homo sapiens, UniProt Q6ZN32 1-361)
# T9 sequence: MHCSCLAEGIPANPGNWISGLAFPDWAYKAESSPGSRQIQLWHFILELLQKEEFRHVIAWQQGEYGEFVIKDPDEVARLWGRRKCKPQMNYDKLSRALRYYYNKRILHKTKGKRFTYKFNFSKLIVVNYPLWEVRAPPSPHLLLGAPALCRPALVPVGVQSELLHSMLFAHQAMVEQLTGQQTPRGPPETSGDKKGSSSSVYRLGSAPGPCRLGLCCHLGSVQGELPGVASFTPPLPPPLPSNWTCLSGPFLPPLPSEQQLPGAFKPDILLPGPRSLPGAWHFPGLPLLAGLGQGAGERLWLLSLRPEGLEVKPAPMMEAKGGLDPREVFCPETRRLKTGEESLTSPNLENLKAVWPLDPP
# How it was run: as §1
# ETS2 = target: T10, ETS2 (Homo sapiens, UniProt P15036 1-469)
# T10 sequence: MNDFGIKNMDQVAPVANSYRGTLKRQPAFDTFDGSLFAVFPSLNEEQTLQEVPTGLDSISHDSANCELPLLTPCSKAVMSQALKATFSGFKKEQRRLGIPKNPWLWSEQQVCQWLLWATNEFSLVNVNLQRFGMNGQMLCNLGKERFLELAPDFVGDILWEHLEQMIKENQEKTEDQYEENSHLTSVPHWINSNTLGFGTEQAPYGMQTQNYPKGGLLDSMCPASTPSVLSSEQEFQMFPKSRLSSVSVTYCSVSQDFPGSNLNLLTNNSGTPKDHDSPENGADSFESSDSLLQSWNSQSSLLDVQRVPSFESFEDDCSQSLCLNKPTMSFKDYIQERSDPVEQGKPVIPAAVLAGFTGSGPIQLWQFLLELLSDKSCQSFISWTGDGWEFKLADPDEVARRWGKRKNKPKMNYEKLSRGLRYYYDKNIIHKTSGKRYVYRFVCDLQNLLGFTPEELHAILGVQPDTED
# How it was run: as §1
# ETV7 = target: T11, ETV7 (Homo sapiens, UniProt Q9Y603 1-341)
# T11 sequence: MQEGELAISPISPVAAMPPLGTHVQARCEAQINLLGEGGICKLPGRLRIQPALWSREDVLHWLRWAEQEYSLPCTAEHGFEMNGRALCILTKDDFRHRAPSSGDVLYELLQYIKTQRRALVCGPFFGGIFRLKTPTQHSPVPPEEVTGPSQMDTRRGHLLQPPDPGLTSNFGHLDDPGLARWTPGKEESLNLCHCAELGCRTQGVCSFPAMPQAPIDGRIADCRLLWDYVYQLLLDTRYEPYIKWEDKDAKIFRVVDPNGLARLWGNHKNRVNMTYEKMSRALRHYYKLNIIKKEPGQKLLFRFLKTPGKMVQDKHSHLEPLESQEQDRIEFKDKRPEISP
# How it was run: as §1
# ETV3 = target: T12, ETV3 (Homo sapiens, UniProt P41162-2 1-143)
# T12 sequence: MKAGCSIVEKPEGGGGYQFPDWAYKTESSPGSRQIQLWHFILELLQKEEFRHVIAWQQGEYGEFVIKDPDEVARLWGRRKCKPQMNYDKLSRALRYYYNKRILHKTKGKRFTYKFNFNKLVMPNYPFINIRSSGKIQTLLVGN
# How it was run: as §1
# ETV6 = ETV6 (Homo sapiens, UniProt P41212 1-452)
# How it was run: as §1
# Sequence of ETV5 (P41161 whole entry): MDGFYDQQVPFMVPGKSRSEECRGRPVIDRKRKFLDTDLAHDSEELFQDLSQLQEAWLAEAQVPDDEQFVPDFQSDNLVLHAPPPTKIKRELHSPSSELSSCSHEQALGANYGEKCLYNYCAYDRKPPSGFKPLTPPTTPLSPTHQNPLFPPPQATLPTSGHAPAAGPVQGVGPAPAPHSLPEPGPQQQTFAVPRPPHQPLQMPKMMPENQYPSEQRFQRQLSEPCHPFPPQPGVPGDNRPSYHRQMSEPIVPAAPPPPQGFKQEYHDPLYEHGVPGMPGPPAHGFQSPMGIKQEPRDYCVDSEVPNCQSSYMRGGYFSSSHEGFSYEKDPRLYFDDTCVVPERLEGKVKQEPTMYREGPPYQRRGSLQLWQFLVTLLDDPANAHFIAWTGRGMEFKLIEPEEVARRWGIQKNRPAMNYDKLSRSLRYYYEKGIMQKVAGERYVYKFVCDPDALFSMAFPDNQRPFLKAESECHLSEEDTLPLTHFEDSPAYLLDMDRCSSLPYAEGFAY
# Sequence of ETV6 (P41212 whole entry): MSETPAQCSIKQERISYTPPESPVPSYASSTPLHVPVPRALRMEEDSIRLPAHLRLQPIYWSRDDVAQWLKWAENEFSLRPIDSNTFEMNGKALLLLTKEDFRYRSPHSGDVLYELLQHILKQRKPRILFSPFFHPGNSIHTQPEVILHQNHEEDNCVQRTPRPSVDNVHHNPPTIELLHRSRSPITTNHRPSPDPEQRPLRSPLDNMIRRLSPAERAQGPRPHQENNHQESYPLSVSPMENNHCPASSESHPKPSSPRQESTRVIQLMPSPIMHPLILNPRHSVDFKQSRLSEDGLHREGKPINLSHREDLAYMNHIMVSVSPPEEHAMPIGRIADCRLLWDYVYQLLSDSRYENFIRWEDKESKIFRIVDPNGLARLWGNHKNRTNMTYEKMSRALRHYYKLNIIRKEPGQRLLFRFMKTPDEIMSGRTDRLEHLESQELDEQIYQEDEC
# Sequence of SPIB (Q01892 whole entry): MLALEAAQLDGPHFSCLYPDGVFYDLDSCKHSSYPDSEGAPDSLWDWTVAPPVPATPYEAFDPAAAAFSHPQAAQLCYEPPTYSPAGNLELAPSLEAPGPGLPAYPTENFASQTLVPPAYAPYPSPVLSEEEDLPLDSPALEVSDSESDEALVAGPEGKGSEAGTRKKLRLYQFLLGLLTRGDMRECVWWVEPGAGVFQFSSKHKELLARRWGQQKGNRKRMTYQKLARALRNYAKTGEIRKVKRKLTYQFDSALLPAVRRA
# Sequence of ELF4 (Q99607 whole entry): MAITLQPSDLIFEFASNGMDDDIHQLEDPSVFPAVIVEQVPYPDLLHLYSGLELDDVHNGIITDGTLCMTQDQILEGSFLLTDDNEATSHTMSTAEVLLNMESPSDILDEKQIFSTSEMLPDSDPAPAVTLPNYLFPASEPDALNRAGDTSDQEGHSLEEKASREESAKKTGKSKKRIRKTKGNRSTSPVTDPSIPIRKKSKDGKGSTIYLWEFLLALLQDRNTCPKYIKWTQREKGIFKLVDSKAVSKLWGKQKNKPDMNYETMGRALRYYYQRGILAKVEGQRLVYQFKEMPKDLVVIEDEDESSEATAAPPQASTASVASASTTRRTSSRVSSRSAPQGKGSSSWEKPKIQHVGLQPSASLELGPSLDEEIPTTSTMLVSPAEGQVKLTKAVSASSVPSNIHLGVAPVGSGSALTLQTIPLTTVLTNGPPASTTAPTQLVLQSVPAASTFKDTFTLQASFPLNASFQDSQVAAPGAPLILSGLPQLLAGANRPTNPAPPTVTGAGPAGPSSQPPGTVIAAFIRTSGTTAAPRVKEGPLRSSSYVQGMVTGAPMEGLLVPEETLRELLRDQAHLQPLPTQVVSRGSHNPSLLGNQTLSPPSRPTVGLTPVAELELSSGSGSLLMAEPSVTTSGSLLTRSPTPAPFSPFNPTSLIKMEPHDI
# Sequence of ELF1 (P32519 whole entry): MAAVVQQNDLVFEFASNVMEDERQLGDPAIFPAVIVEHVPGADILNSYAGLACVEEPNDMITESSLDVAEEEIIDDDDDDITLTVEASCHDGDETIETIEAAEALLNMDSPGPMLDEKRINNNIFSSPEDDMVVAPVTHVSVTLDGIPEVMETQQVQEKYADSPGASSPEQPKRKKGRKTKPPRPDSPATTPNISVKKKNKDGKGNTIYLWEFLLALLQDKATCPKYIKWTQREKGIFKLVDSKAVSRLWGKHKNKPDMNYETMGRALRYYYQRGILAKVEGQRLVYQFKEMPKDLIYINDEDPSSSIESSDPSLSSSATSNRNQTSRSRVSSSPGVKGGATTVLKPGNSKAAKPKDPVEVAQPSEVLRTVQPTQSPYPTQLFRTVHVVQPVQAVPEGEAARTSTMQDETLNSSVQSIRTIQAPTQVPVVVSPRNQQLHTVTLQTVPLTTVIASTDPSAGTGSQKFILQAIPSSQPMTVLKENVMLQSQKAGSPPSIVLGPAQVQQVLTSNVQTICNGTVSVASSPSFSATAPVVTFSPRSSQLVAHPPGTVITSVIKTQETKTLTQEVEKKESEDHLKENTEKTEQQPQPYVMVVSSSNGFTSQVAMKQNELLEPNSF
sequence,measurement,setting,value
ACTGGT,binding signal,ELK1,"1.06 fold enrichment (6-mer frequency, TF over GST control)"
same,binding signal,GABPA,"1.08 fold enrichment (6-mer frequency, TF over GST control)"
same,binding signal,ERG,"1.07 fold enrichment (6-mer frequency, TF over GST control)"
same,binding signal,ELF1,"1.13 fold enrichment (6-mer frequency, TF over GST control)"
same,binding signal,SPIB,"1.08 fold enrichment (6-mer frequency, TF over GST control)"
same,binding signal,ELK3,"1.08 fold enrichment (6-mer frequency, TF over GST control)"
same,binding signal,ETV5,"1.02 fold enrichment (6-mer frequency, TF over GST control)"
same,binding signal,SPIC,"1.07 fold enrichment (6-mer frequency, TF over GST control)"
same,binding signal,ELF4,"1.07 fold enrichment (6-mer frequency, TF over GST control)"
same,binding signal,ELK4,"1.06 fold enrichment (6-mer frequency, TF over GST control)"
same,binding signal,ELF3,"1.06 fold enrichment (6-mer frequency, TF over GST control)"
same,binding signal,ERF,"1.03 fold enrichment (6-mer frequency, TF over GST control)"
same,binding signal,ETV3L,"1.07 fold enrichment (6-mer frequency, TF over GST control)"
same,binding signal,ETS2,"1.03 fold enrichment (6-mer frequency, TF over GST control)"
same,binding signal,ETV7,"1.05 fold enrichment (6-mer frequency, TF over GST control)"
same,binding signal,ETV3,"1.06 fold enrichment (6-mer frequency, TF over GST control)"
same,binding signal,ETV6,"1.08 fold enrichment (6-mer frequency, TF over GST control)"
